Data taken from the supplement of paper PMC10849652.
Of roughly 7,900 targets only a part is listed; those with a hit were picked by preference. About 0.6% of all pairs of compound and target were hits.

Compound: c1cn2cc(-c3ccc4cn[nH]c4c3)nc(Nc3ccc(N4CCOCC4)cc3)c2n1 [entospletinib]
Assay: log2 fold change, soluble protein after heating vs DMSO (PISA); higher = thermal stabilisation; K562 cells, 10 uM, 30 min; active = over 0.2 and 3.5 SD of the protein, either way, in both replicates (recomputed)
Procedure, shortened: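 K562 cells at 2×10^6 cells/mL were treated with 10 μM compound for 30 min. Aliquots were heated for 3 min across 48°C-58°C, pooled, and extracted in PBS with 0.5% NP-40 at 4°C; soluble protein was the supernatant after 21,000xg for 90 min. Soluble protein was quantified by TMTpro 16plex LC-MS/MS with channel sums equalised, and reported as log2 fold change in thermal stability against DMSO controls, with values from duplicates.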

Chain of UniProt P04181 (P04181 whole entry, looked up): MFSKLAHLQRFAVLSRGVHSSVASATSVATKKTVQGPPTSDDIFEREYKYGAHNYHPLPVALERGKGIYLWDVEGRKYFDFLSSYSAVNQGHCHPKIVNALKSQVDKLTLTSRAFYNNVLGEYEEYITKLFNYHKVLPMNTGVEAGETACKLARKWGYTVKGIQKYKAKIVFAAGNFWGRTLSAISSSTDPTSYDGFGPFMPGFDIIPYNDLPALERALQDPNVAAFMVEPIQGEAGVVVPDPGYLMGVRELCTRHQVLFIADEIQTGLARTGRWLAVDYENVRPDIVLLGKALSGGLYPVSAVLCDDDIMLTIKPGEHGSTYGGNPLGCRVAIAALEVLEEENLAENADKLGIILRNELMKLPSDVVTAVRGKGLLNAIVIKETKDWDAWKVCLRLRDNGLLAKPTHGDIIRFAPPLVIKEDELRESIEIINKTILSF
Chain of UniProt P30419 (P30419 whole entry, looked up): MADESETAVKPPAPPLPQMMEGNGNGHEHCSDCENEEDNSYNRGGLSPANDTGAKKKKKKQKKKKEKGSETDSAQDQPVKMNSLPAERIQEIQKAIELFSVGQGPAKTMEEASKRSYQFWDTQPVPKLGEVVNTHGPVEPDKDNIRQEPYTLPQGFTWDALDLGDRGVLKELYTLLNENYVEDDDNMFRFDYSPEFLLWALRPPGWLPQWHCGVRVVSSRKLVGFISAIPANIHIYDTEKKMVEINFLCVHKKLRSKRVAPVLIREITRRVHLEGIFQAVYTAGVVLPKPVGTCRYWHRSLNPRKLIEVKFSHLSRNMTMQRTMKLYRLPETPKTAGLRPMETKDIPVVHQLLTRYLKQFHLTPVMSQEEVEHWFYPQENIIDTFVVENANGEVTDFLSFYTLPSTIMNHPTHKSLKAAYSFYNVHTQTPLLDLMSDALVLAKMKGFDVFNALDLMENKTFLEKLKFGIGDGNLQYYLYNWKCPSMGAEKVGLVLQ
Chain of MTHFD1, A0A384N5Y3 (A0A384N5Y3 whole entry, looked up): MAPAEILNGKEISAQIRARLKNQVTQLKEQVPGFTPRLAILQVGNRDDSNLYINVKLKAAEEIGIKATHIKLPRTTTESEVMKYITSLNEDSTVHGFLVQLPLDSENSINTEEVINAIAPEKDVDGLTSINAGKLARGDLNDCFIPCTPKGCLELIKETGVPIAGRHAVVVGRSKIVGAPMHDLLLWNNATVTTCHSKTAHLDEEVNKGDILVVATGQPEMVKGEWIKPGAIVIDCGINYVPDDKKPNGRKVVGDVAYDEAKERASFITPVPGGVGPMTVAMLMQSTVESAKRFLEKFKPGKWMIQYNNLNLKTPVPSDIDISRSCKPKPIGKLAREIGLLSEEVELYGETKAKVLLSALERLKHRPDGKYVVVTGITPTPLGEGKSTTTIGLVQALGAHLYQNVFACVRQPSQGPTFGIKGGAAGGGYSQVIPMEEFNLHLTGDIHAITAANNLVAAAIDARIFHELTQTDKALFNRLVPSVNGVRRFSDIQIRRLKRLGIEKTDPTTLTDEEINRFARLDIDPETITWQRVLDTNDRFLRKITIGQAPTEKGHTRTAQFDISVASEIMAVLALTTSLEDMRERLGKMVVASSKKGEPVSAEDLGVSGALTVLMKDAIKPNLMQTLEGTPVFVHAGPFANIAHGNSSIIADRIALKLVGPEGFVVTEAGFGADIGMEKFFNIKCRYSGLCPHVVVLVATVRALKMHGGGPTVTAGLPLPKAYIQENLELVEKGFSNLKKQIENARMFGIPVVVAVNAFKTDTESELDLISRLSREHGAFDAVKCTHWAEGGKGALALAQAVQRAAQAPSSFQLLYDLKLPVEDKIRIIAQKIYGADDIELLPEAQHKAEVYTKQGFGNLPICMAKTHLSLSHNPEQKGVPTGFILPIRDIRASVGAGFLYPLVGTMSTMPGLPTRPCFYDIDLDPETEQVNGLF
Chain of UniProt P11586 (P11586 whole entry, looked up): as the sequence (A0A384N5Y3 whole entry, looked up) above
Chain of UniProt Q9HCE1 (Q9HCE1 whole entry, looked up): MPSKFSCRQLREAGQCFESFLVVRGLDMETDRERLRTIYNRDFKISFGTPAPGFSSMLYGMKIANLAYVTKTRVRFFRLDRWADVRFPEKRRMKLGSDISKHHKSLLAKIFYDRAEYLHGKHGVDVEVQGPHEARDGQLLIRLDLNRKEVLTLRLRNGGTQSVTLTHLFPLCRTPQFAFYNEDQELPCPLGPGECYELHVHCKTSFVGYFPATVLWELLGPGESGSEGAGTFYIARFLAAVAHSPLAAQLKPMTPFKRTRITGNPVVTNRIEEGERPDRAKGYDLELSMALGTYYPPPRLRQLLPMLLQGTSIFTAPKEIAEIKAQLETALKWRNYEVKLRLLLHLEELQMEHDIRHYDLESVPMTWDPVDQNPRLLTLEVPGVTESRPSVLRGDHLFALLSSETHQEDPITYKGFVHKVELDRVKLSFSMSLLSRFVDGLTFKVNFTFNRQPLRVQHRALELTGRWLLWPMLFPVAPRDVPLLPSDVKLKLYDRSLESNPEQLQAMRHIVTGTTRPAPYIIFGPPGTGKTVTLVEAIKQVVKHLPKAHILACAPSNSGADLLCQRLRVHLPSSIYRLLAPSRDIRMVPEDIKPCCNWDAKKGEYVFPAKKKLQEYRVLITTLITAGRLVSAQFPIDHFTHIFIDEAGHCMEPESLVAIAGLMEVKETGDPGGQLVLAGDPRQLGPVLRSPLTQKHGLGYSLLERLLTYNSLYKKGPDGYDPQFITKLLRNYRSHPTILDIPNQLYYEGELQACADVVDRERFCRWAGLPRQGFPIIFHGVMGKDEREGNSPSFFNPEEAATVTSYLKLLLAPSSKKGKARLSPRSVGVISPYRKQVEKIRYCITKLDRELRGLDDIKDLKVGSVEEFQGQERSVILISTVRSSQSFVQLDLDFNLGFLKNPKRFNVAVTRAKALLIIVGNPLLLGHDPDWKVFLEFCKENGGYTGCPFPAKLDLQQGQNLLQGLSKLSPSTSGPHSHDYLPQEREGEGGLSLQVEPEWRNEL
Chain of UniProt Q8N5F7 (Q8N5F7 whole entry, looked up): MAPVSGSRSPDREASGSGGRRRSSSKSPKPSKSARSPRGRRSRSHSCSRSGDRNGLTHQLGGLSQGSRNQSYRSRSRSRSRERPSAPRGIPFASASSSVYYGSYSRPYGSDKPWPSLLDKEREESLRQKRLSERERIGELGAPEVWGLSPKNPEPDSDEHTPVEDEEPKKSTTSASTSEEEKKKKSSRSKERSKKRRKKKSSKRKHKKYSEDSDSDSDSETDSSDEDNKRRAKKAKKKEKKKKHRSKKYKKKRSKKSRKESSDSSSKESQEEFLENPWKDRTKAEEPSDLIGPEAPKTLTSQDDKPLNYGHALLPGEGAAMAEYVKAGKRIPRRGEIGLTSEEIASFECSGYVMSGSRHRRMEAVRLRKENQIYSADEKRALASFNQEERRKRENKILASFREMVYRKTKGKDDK
Chain of UniProt Q8N573 (Q8N573 whole entry, looked up): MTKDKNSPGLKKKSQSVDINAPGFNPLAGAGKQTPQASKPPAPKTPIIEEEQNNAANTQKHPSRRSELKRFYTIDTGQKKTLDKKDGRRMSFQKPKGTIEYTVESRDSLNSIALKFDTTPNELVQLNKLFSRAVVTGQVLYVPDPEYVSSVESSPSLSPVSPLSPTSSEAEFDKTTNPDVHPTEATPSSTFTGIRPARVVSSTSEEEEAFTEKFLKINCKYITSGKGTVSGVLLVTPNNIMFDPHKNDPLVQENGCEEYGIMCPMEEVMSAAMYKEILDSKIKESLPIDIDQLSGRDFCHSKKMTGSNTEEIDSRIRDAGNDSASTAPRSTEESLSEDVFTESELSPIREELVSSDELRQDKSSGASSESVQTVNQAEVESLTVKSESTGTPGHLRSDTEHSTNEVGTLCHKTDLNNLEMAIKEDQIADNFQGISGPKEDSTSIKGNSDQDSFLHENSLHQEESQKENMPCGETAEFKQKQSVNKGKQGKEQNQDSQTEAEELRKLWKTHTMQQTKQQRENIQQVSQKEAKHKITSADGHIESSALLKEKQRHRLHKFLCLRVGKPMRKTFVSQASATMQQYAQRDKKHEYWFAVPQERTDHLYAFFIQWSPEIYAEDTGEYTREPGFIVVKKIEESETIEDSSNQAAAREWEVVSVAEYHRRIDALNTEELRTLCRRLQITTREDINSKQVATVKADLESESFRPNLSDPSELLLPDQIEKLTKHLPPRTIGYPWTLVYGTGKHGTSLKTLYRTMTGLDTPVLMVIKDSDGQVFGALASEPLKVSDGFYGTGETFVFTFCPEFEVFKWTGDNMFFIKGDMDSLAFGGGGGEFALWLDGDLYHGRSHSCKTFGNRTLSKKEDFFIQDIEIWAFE
Chain of UniProt P68402 (P68402 whole entry, looked up): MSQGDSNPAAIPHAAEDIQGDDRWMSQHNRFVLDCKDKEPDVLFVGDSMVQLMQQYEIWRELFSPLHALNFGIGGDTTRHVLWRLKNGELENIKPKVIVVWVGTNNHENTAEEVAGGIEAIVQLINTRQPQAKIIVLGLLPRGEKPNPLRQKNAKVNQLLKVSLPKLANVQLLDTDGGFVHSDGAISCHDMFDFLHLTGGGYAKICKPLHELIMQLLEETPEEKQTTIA
Chain of UniProt Q13153 (Q13153 whole entry, looked up): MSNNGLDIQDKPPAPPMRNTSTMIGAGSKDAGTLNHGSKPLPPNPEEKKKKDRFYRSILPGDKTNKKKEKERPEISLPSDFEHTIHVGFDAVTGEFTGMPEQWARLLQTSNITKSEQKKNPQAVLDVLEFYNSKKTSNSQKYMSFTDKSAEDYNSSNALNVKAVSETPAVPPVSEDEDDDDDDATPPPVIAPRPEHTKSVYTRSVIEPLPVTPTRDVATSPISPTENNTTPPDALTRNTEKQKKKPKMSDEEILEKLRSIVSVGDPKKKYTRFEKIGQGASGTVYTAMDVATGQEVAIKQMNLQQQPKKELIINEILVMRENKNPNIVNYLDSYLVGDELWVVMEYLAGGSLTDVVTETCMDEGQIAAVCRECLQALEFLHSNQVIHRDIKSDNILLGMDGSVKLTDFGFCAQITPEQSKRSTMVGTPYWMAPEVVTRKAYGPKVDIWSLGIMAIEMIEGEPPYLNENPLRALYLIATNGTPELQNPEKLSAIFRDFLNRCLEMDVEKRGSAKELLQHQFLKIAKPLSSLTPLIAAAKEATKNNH

log2 fold change, inactive:
PAFAH1B2 (UniProt P68402) 0.022
NDFIP1 (UniProt Q9BT67) -0.003
NAP1L1 (UniProt P55209) 0.028
MTMR14 (UniProt Q8NCE2) -0.061
MRPL47 (UniProt Q9HD33) -0.116
MSH3 (UniProt P20585) -0.095
NUDT1 (UniProt P36639) 0.018
P4HA2 (UniProt O15460) 0.021
NFATC2IP (UniProt Q8NCF5) -0.054
NMT1 (UniProt P30419) 0.04
MTHFD1 (UniProt P11586) 0.055
NA, A0A0B4J2A0 0.021
NANS (UniProt Q9NR45) 0.025
MTHFD1, A0A384N5Y3 0.051
NT5DC1 (UniProt Q5TFE4) 0.039
OVCA2 (UniProt Q8WZ82) -0.031
MT-ND4 (UniProt P03905) 0.022
OSBPL8 (UniProt Q9BZF1) 0.084
ORC3 isoform 2 (UniProt Q9UBD5) 0.114
NTMT1 (UniProt Q9BV86) 0.118
NKAP (UniProt Q8N5F7) -0.144
OAT (UniProt P04181) -0.012
NFX1 (UniProt Q12986) 0.095
NMT2 (UniProt O60551) 0.023
NOL7 (UniProt Q9UMY1) 0.033
OXR1 isoform 2 (UniProt Q8N573) 0.004
NMD3 (UniProt Q96D46) -0.001
MMADHC (UniProt Q9H3L0) 0.158
MOV10 (UniProt Q9HCE1) 0.14
NEU1 (UniProt Q99519) -0.025
NME2P1 (UniProt O60361) -0.571
PAK1 isoform 2 (UniProt Q13153) -0.02
NDUFA4 (UniProt O00483) 0.025
NA, A0A494C071 -0.105
